Data on 18 compounds can be found in PMC5540273 (PLoS ONE, 2017).

Test systems include DAPK2; DAPK3; DDR1; DDR2; DMPK.
Holding throughout (details): concentration: 1 μM, replicates: in singlicate; n = 1
A further experiment deals with T1, DCAMKL1.
T1 construct: gene DCLK1

The subject of a further experiment is T2, DCAMKL2.
T2 construct: gene DCLK2

For a further experiment, the system named is T3, DCAMKL3.
T3 construct: gene DCLK3

For a further experiment, the system named is T4, DLK.
T4 construct: gene MAP3K12

The next experiment concerns T5, DMPK2.
T5 construct: gene CDC42BPG
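Also: KINOMEscan kinase panel screen.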

As to `Cc1cccc(-c2nc(Nc3cccc(C(N)=O)c3)c3ccccc3n2)n1` [GW876019], the “%Inh” value is reported as 0% in the experiment with DAPK2; 17% in the experiment with DAPK3; 36% with DCAMKL1; 0% in the experiment on DCAMKL2; 29% in the experiment on DCAMKL3; 29% in the experiment on DDR1. The “%Inh” value with DDR2 is 8%; in the experiment on DLK, 0%; in the experiment with DMPK2 it was 0%; with DMPK it was 0%.
Turning to `Cc1cc(NCC(c2ccccc2)c2ccccc2)nc(NCc2ccc(C(F)(F)F)cc2)n1` [GW497681], the “%Inh” value in the experiment on DAPK2 stood at 0%; with DAPK3 it was 0%; in the experiment with DCAMKL1, 0%; in the experiment on DCAMKL2, 11%; in the experiment with DCAMKL3, 0%; in the experiment on DDR1, 0%. For the same compound, the “%Inh” value in the experiment on DDR2 was determined as 20%; with DLK, 39%; with DMPK2, 1%; in the experiment on DMPK, 0%.
In the case of `COc1ccc(Nc2nccc(NCCNC(=O)Nc3ccccc3F)n2)cc1` [GSK1379901], the “%Inh” value stood at 0% in the experiment with DAPK2; 8% in the experiment with DAPK3; 15% in the experiment on DCAMKL1; 0% in the experiment on DCAMKL2; 8% in the experiment with DCAMKL3; 11% in the experiment on DDR1. In addition, the “%Inh” value in the experiment on DDR2, in the experiment on DLK, in the experiment with DMPK2 and with DMPK was 0% throughout.
For `O=C(Nc1ccccc1)Nc1cccc(Oc2ccc3nccn3n2)c1`, the “%Inh” value in the experiment with DAPK2 was found to be 0%; in the experiment on DAPK3, 0%; in the experiment on DCAMKL1, 0%; with DCAMKL2 it was 0%; in the experiment on DCAMKL3, 69%; in the experiment on DDR1, 97.8%. For the same compound, the “%Inh” value with DDR2 stood at 1%; with DLK it was 0%; in the experiment on DMPK2 it was 0%; in the experiment on DMPK it was 4%.
Regarding `COc1ccc(CNC(=O)NC2CCN(c3ccnc(Nc4cc(OC)c(OC)c(OC)c4)n3)C2)cc1` (stereo not drawn) [GSK1379748], the “%Inh” value is recorded as 0% with DAPK2; 10% in the experiment on DAPK3; 5% in the experiment with DCAMKL1; 0% with DCAMKL2; 0% in the experiment on DCAMKL3; 1% in the experiment with DDR1. In addition, the “%Inh” value is 45% with DDR2, 100% in the experiment on DLK, 2% in the experiment with DMPK2 and 0% in the experiment with DMPK.
In the case of `CCCc1ccc(S(=O)(=O)NC2CCN(c3ccnc(Nc4ccc(F)cc4)n3)C2)cc1` (stereo not drawn) [GSK1379715], the “%Inh” value in the experiment on DAPK2 was determined as 0%; in the experiment on DAPK3, 7%; in the experiment with DCAMKL1 it was 10%; in the experiment with DCAMKL2, 0%; in the experiment on DCAMKL3, 0%; with DDR1 it was 0%. Further, the “%Inh” value stood at 7% in the experiment with DDR2, 0% in the experiment on DLK, 0% in the experiment with DMPK2 and 0% in the experiment with DMPK.
Regarding `O=c1cc(N2CCOCC2)nc2n(Cc3cccc(Cl)c3Cl)ccn12` [GSK2286295], the “%Inh” value is 7% with DAPK2; 15% in the experiment on DAPK3; 5% in the experiment with DCAMKL1; 0% with DCAMKL2; 20% in the experiment on DCAMKL3; 0% in the experiment with DDR1. Also, the “%Inh” value in the experiment on DDR2 is 0%; with DLK it was 0%; with DMPK2 it was 0%; in the experiment with DMPK, 3%.
For the compound `O=C(Nc1n[nH]c2nc(-c3nccs3)c(Br)cc12)C1CC1` [SB-742251], the “%Inh” value with DAPK2 was 0%; in the experiment on DAPK3, 6%; in the experiment on DCAMKL1 it was 4%; in the experiment with DCAMKL2, 0%; in the experiment on DCAMKL3, 0%; in the experiment with DDR1, 0%. The “%Inh” value with DDR2 amounted to 26%; in the experiment on DLK it was 34%; in the experiment on DMPK2, 0%; in the experiment with DMPK, 0%.
Take `COc1ccccc1-c1ccc2c(NC(=O)C3CC3)n[nH]c2n1` [SB-711239]: the “%Inh” value in the experiment on DAPK2 was 11%; with DAPK3, 3%; in the experiment with DCAMKL1, 0%; with DCAMKL2 it was 3%; with DCAMKL3 it was 0%; with DDR1, 10%. Besides, the “%Inh” value is 22% in the experiment on DDR2, 5% in the experiment with DLK, 0% in the experiment on DMPK2 and 1% with DMPK.
As for `CS(=O)(=O)c1ccc(-c2c(-c3ncn[nH]3)sc(N3CCOCC3)c2C#N)cc1`, the “%Inh” value in the experiment with DAPK2 is 0%; in the experiment on DAPK3 it was 0%; with DCAMKL1, 19%; in the experiment on DCAMKL2 it was 23%; in the experiment with DCAMKL3, 19%; with DDR1 it was 0%. The “%Inh” value with DDR2 is 18%; with DLK, 53%; with DMPK2 it was 15%; with DMPK it was 0%.
Consider `Nc1ncnc2[nH]c(-c3ccccc3)nc12` [AH5015], for which the “%Inh” value came out at 0% in the experiment with DAPK2; 27% in the experiment on DAPK3; 11% with DCAMKL1; 0% in the experiment with DCAMKL2; 13% in the experiment with DCAMKL3; 0% with DDR1. Also, the “%Inh” value in the experiment on DDR2 came out at 13%; in the experiment with DLK, 21%; with DMPK2, 0%; in the experiment with DMPK, 0%.
In the case of `O=C1NC(=O)C(N2CCc3ccccc32)=C1c1ccccc1Cl` [SB-373598], the “%Inh” value in the experiment on DAPK2 was determined as 23%; in the experiment on DAPK3, 4%; in the experiment with DCAMKL1 it was 10%; in the experiment with DCAMKL2, 0%; in the experiment with DCAMKL3, 11%; with DDR1, 12%. In addition, the “%Inh” value in the experiment with DDR2 is reported as 14%; with DLK, 0%; in the experiment with DMPK2, 12%; with DMPK, 26%.
As to `Cc1cccc(-c2nc(C)cc(Nc3ccncc3)n2)n1` [GSK257997], the “%Inh” value in the experiment on DAPK2 stood at 2%; with DAPK3, 14%; with DCAMKL1, 11%; with DCAMKL2, 3%; with DCAMKL3, 13%; in the experiment with DDR1, 0%. The “%Inh” value turned out to be 1% in the experiment on DDR2, 0% in the experiment with DLK, 89% with DMPK2 and 0% with DMPK.
Take `COc1cc2ncnc(Nc3ccc4nc(-c5ccccc5)[nH]c4c3)c2cc1OC.Cl` [GW282450]: the “%Inh” value in the experiment with DAPK2 is 15%; in the experiment with DAPK3 it was 13%; in the experiment on DCAMKL1, 8%; in the experiment on DCAMKL2, 0%; with DCAMKL3, 0%; in the experiment with DDR1 it was 0%. Further, the “%Inh” value in the experiment with DDR2 was determined as 0%; in the experiment with DLK it was 7%; with DMPK2, 0%; in the experiment with DMPK, 0%.
Take `Cc1csc(-c2nc(Nc3ccncc3)c3ccccc3n2)n1` [GW869640]: the “%Inh” value in the experiment on DAPK2 turned out to be 26%; in the experiment with DAPK3, 48%; in the experiment on DCAMKL1, 29%; in the experiment on DCAMKL2, 28%; with DCAMKL3 it was 30%; in the experiment on DDR1, 22%. For the same compound, the “%Inh” value with DDR2 stood at 35%; with DLK it was 0%; in the experiment with DMPK2, 35%; with DMPK, 17%.
With `COc1ccc2nc(-c3cccc(C)n3)nc(Nc3ccncc3)c2c1` [GSK204919], the “%Inh” value in the experiment with DAPK2 is reported as 0%; in the experiment with DAPK3, 22%; with DCAMKL1 it was 5%; with DCAMKL2, 26%; in the experiment with DCAMKL3 it was 0%; in the experiment on DDR1 it was 58%. Also, the “%Inh” value with DDR2 came to 5%; with DLK, 8%; with DMPK2, 91.1%; in the experiment on DMPK, 0%.
For `Cc1ccc(-c2cc(-c3c[nH]nc3-c3ccccn3)ccn2)cc1` [GW684088], the “%Inh” value turned out to be 9% in the experiment on DAPK2; 25% in the experiment with DAPK3; 21% in the experiment with DCAMKL1; 24% in the experiment with DCAMKL2; 0% with DCAMKL3; 13% with DDR1. Moreover, the “%Inh” value amounted to 47% with DDR2, 45% in the experiment with DLK, 5% with DMPK2 and 0% in the experiment with DMPK.
In the case of `Cn1ccc2ncnc(Oc3ccc(Nc4nc5ccccc5[nH]4)cc3)c21`, the “%Inh” value in the experiment with DAPK2 is 0%; in the experiment on DAPK3, 3%; in the experiment on DCAMKL1, 0%; with DCAMKL2, 0%; in the experiment on DCAMKL3, 0%; in the experiment on DDR1, 0%. Further, the “%Inh” value in the experiment on DDR2 amounted to 16%; with DLK, 0%; in the experiment with DMPK2, 0%; with DMPK, 0%.
